From PubChem BioAssay (NCI)
Compounds without any hit were thinned out: in the full panel of roughly 83,000, 20% have a hit.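 In brief: 96-well plates, 48 h treatment, single concentration, percent growth endpoint.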 The source made the active and inactive calls. How the source made its calls: active means growth percent below 10; inactive means the rest.

Key:
Experiment in all cases: NCI-60 one-dose screen, 48 h (100 = growth as untreated, 0 = no growth, -100 = all killed)
Details in all cases: 10 µM unless noted
NCI-H23 lung = system: NCI-H23 lung
NCI-H226 lung = system: NCI-H226 lung
NCI-H322M lung = system: NCI-H322M lung
HOP-62 NSCLC = system: HOP-62 NSCLC
NCI-H460 lung = system: NCI-H460 lung
HOP-92 NSCLC = system: HOP-92 NSCLC
NCI-H522 lung = system: NCI-H522 lung
A549/ATCC NSCLC = system: A549/ATCC NSCLC
786-0 renal = system: 786-0 renal
COLO 205 colon = system: COLO 205 colon

Measured: growth

CCOC(=O)c1c(C)nc2c(c1N)/C(=C/c1ccc(OC)cc1)C(=O)N2Cc1ccccc1
inactive: NCI-H23 lung 59.2% | NCI-H226 lung 86.1% | NCI-H322M lung 74.9% | HOP-62 NSCLC 58.1% | NCI-H460 lung 41.1% | HOP-92 NSCLC 45% | NCI-H522 lung 66.3% | A549/ATCC NSCLC 63.4% | 786-0 renal 64.4% | COLO 205 colon 73.7%

COc1ccc2c(c1)c(-c1nc(-c3c[nH]c4ncccc34)cs1)cn2CCCN1CCOCC1
active: 786-0 renal -24.3%
inactive: NCI-H23 lung 56.6% | NCI-H226 lung 45.4% | NCI-H322M lung 42.1% | HOP-62 NSCLC 28.9% | NCI-H460 lung 25.7% | HOP-92 NSCLC 27.9% | NCI-H522 lung 26.3% | A549/ATCC NSCLC 42%

CC1(C)CC2=C3C=C[C@@H]4[C@@]5(C)CCC(=O)C(C)(C)[C@@H]5CC[C@@]4(C)[C@]3(C)CC[C@@]2(C(=O)O)C[C@H]1O
inactive: NCI-H23 lung 23.2% | NCI-H226 lung 25.5% | NCI-H322M lung 26.6% | HOP-62 NSCLC 30.1% | NCI-H460 lung 18% | NCI-H522 lung 26.4% | A549/ATCC NSCLC 26.3% | 786-0 renal 17.2% | COLO 205 colon 29.2%
active: HOP-92 NSCLC -7.2%

O=P(O)(O)OCC1OC(n2cnc3c(NCc4ccco4)ncnc32)C(O)C1O (configuration not stated)
inactive: NCI-H23 lung 18% | NCI-H226 lung 20.4% | NCI-H322M lung 28.3% | HOP-62 NSCLC 16% | NCI-H460 lung 12.6% | 786-0 renal 10.5%
active: HOP-92 NSCLC -7.22% | NCI-H522 lung -32.7% | A549/ATCC NSCLC 7.15%

N#C/C(=C\c1ccc([N+](=O)[O-])cc1)n1nnc2cc(F)c(F)cc21
inactive: NCI-H23 lung 34.6% | NCI-H322M lung 72.5% | HOP-62 NSCLC 63.9% | NCI-H460 lung 11.7% | NCI-H522 lung 36.9% | A549/ATCC NSCLC 64.5% | COLO 205 colon 19.9%
active: NCI-H226 lung -1.27% | HOP-92 NSCLC 9.03% | 786-0 renal -58.4%

O=C(NNC(=O)c1ccc(NC(=O)c2ccccn2)cc1)Nc1ccc2ccccc2c1
inactive: NCI-H23 lung 96.5% | NCI-H226 lung 103% | NCI-H322M lung 103% | HOP-62 NSCLC 115% | NCI-H460 lung 110% | HOP-92 NSCLC 108% | NCI-H522 lung 105% | A549/ATCC NSCLC 108% | 786-0 renal 111%

COC(=O)CCC/C=C\C[C@H]1C=CC(=O)/C1=C/C[C@@H](O)C/C=C\CC(F)(F)F
active: NCI-H23 lung -15.2% | NCI-H226 lung -48% | HOP-62 NSCLC -12.4% | NCI-H460 lung -47.2% | HOP-92 NSCLC -18.8% | NCI-H522 lung -56.6% | A549/ATCC NSCLC -3.51% | 786-0 renal -39.5% | COLO 205 colon -36.2%
inactive: NCI-H322M lung 46.9%

COc1cc(C(=O)n2nc(N3CCOCC3)c3cc(-n4cccc4)ccc32)cc(OC)c1OC
inactive: NCI-H23 lung 76.5% | NCI-H226 lung 69.3% | NCI-H322M lung 88.3% | HOP-62 NSCLC 92.4% | NCI-H460 lung 75.7% | HOP-92 NSCLC 14.4% | NCI-H522 lung 74.4% | A549/ATCC NSCLC 72.6% | 786-0 renal 17.4%

Cn1c(=O)c2[nH]c(SCC(=O)Nc3ccc(C(=O)/C=C/c4ccccc4Cl)cc3)nc2n(C)c1=O
inactive: NCI-H23 lung 98.1% | NCI-H226 lung 93.1% | NCI-H322M lung 97.6% | HOP-62 NSCLC 90.4% | NCI-H460 lung 102% | HOP-92 NSCLC 65% | NCI-H522 lung 94.3% | A549/ATCC NSCLC 86.7% | 786-0 renal 88.3%

NC(N)=NS(=O)(=O)c1ccc(NC2=C(I)C(=O)c3ncccc3C2=O)cc1
inactive: NCI-H23 lung 89.9% | NCI-H226 lung 86.7% | NCI-H322M lung 109% | HOP-62 NSCLC 111% | NCI-H460 lung 103% | HOP-92 NSCLC 115% | NCI-H522 lung 81% | A549/ATCC NSCLC 106% | 786-0 renal 110% | COLO 205 colon 112%

CN(Cc1cnc2nc(N)nc(N)c2n1)c1ccc(C(=O)NC(CCC(=O)O)C(=O)O)cc1Br (configuration not stated)
inactive: NCI-H23 lung 31.3% | NCI-H226 lung 48.4% | NCI-H322M lung 69.6% | HOP-62 NSCLC 33.5% | NCI-H460 lung 16.7% | HOP-92 NSCLC 59.6% | NCI-H522 lung 43.8% | A549/ATCC NSCLC 26% | 786-0 renal 15.8%

CN1CCN(c2ccc3nc4c(nc3c2C(F)(F)F)C(=O)c2ncccc2C4=O)CC1
active: NCI-H23 lung -39.7% | NCI-H226 lung -78.9% | HOP-62 NSCLC -63.3% | NCI-H460 lung -56.6% | NCI-H522 lung -67.5% | A549/ATCC NSCLC -36.2%
inactive: NCI-H322M lung 36.6% | HOP-92 NSCLC 27.5% | 786-0 renal 36.7%

Cc1ccccc1Nc1cc(O)c2c(=O)cc(-c3ccccc3)oc2c1
active: NCI-H460 lung 8.06%
inactive: NCI-H23 lung 45.5% | NCI-H226 lung 57.8% | NCI-H322M lung 70.5% | HOP-62 NSCLC 49.4% | HOP-92 NSCLC 86.7% | NCI-H522 lung 36% | A549/ATCC NSCLC 35.2% | 786-0 renal 43.5%

C=C1C(=O)O[C@H]2[C@H]1CC/C(COC(=O)c1cc3cc(Cl)ccc3[nH]1)=C\CC[C@@]1(C)O[C@@H]21
inactive: NCI-H322M lung 44.3%
active: NCI-H23 lung -64.9% | NCI-H226 lung -64.2% | HOP-62 NSCLC -63.6% | NCI-H460 lung 6.97% | HOP-92 NSCLC -80.3% | NCI-H522 lung -81.1% | A549/ATCC NSCLC -67.5% | 786-0 renal -90.5% | COLO 205 colon -77.6%

CCN(CC)CCN1C(=O)c2c(c(C)c3c(oc4ccc(O)cc43)c2C)C1=O
inactive: NCI-H23 lung 47.3% | NCI-H226 lung 70% | NCI-H322M lung 33.2% | HOP-62 NSCLC 80.7% | HOP-92 NSCLC 91.7% | NCI-H522 lung 68.2% | A549/ATCC NSCLC 20.6%
active: NCI-H460 lung -45.6% | 786-0 renal -36.2%

NS(=O)(=O)c1ccc(C(=O)NN2C(=O)c3c(Br)c(Br)c(Br)c(Br)c3C2=O)cc1
inactive: NCI-H23 lung 104% | NCI-H226 lung 102% | NCI-H322M lung 111% | HOP-62 NSCLC 105% | NCI-H460 lung 110% | HOP-92 NSCLC 99.4% | NCI-H522 lung 94.3% | A549/ATCC NSCLC 102% | 786-0 renal 103%

COc1cc(C2C(C(=O)OCc3ccccc3)=C(C)NC(C)=C2C(=O)OCc2ccccc2)cc(OC)c1OC
inactive: NCI-H23 lung 29.3% | NCI-H226 lung 32.2% | NCI-H322M lung 58% | HOP-62 NSCLC 51% | NCI-H460 lung 25.6% | NCI-H522 lung 25% | A549/ATCC NSCLC 23.4% | 786-0 renal 25.2%
active: HOP-92 NSCLC -4.65%

Oc1c(CN2CCC(N3CCCCC3)CC2)cc(Cc2cc(CN3CCC(N4CCCCC4)CC3)c(O)c3ncccc23)c2cccnc12
inactive: NCI-H23 lung 39.3% | NCI-H322M lung 19.7% | HOP-62 NSCLC 18.6% | HOP-92 NSCLC 30.5% | A549/ATCC NSCLC 22.9% | 786-0 renal 24.4%
active: NCI-H226 lung 5.18% | NCI-H460 lung 5.8% | NCI-H522 lung -34.7%

O=C1/C(=C/c2ccccn2)NC(=S)N1c1ccccc1Cl
inactive: NCI-H23 lung 56.4% | NCI-H226 lung 78.3% | NCI-H322M lung 66.7% | HOP-62 NSCLC 38.9% | NCI-H460 lung 31.2% | HOP-92 NSCLC 102% | NCI-H522 lung 58.1% | A549/ATCC NSCLC 51% | 786-0 renal 31.8%

Cc1ccc(N2C(=O)CCC2=O)cc1
inactive: NCI-H23 lung 101% | NCI-H226 lung 105% | NCI-H322M lung 104% | HOP-62 NSCLC 99.2% | NCI-H460 lung 99.7% | HOP-92 NSCLC 96.3% | NCI-H522 lung 74.2% | A549/ATCC NSCLC 102% | 786-0 renal 97.4% | COLO 205 colon 107%

COC(=O)c1ccc(NC(=O)Nc2ccc(C(=O)OC)cc2)cc1
inactive: NCI-H23 lung 113% | NCI-H226 lung 99% | NCI-H322M lung 104% | HOP-62 NSCLC 106% | NCI-H460 lung 110% | HOP-92 NSCLC 85.7% | NCI-H522 lung 51.2% | A549/ATCC NSCLC 94.7% | 786-0 renal 105% | COLO 205 colon 104%

COc1ccc(-c2ccc(-c3ccc(C(=N)N)nc3)s2)cc1Cl
active: HOP-62 NSCLC -30.8% | NCI-H460 lung -80.3% | NCI-H522 lung -47.3% | A549/ATCC NSCLC -32.3% | 786-0 renal -89.7%
inactive: NCI-H23 lung 41.2% | NCI-H226 lung 77.7% | NCI-H322M lung 15.7% | HOP-92 NSCLC 84.4%

CCOC(=O)c1ccccc1-c1c2ccc(=[N+](C)C)cc-2oc2cc(N(C)C)ccc12
inactive: NCI-H23 lung 93% | NCI-H226 lung 19.5% | NCI-H322M lung 12.6% | NCI-H522 lung 14.2% | A549/ATCC NSCLC 12% | 786-0 renal 20.5%
active: HOP-62 NSCLC 6.81% | NCI-H460 lung 3.9% | HOP-92 NSCLC -19.3%

Fc1cccc(-c2ccc3c(c2)C2(CCNCC2)CN3)c1
inactive: NCI-H23 lung 92.1% | NCI-H226 lung 98% | NCI-H322M lung 101% | HOP-62 NSCLC 105% | NCI-H460 lung 106% | HOP-92 NSCLC 91.3% | NCI-H522 lung 90.4% | A549/ATCC NSCLC 99.9% | 786-0 renal 98.5%

C[C@]1(O)CC(=O)[C@]2(O)C3=C(C=C[C@]2(O)C1)C(=O)c1c(O)cccc1C3=O
inactive: NCI-H226 lung 89.3% | NCI-H322M lung 86.1% | HOP-62 NSCLC 49% | NCI-H460 lung 74.9% | A549/ATCC NSCLC 103%
active: NCI-H23 lung -6.78% | HOP-92 NSCLC -12.2% | NCI-H522 lung -59.5% | 786-0 renal 9.83%

CN1CCN(Cc2ccc(NC(=O)c3cncc(C#Cc4cnc(N)c5ncccc45)c3)cc2C(F)(F)F)CC1
active: NCI-H226 lung 7.14% | HOP-62 NSCLC -5.02% | NCI-H460 lung -35.5% | HOP-92 NSCLC 7.16% | NCI-H522 lung 9.75% | 786-0 renal -82.3%
inactive: NCI-H23 lung 22.2% | NCI-H322M lung 25.1% | A549/ATCC NSCLC 10.6%
